# Experimental data as given in PubChem BioAssay (NCATS).
# Inconclusive results are not listed. Where a call stands in place of a potency, no number is given. Activity calls are given as the source filed them. Unless noted, calls come from the whole dose curve; as a rule, active = well fitted curve in the direction sought with a large enough effect; inconclusive = small, poorly fitted or top-dose-only effect, or another doubt; inactive = no such curve, though single readings can be large; an effect the other way counts as inactive or inconclusive.
# Key:
# [1] = Cytometric Cell-Based qHTS for Inhibitors of the mTORC1 Signaling Pathway in MEF (Tsc2-/-, p53-/-) Cells (AID 2660);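 note: Tsc2 and p53 null MEFs carrying empty vector with compound for 24 h; percent of cells above a phospho-rpS6 to PI ratio cutoff in each well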
# Method in brief: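 Readout: Alexa-488 phospho-rpS6 (Ser235/236) intensity divided by PI intensity, thresholded against 7.5 nM rapamycin wells and reported as % positive cells. PI cell count served as the viability measure. Compound exposure was 24 hrs at 37 degree Celsius.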
# [2] = High Content Imaging Cell-Based qHTS for Inhibitors of the mTORC1 Signaling Pathway in MEF (Tsc2-/-, p53-/-) Cells (AID 2666); details: at 38.3 µM (top of the series);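 note: percent of cells scored positive for phospho-rpS6 Ser235/236 immunostaining by imaging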
# Method in brief: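 Cells were plated, dosed with compound after 24 hrs, and incubated another 24 hrs at 37 degree Celsius. Fixed cells were immunostained for phospho-rpS6 Ser235/236 and counterstained, and the normalized signal was scored as % active cells against rapamycin and DMSO controls.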
# [3] = High Content Imaging Cell-Based qHTS for Inhibitors of the mTORC1 Signaling Pathway in MEF Cells (AID 2667);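 note: Tsc2-/- p53-/- MEFs stably re-expressing wild-type Tsc2 exposed 24 h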
# Method in brief: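 Immunofluorescence for rpS6 phosphorylation in MEFs of Tsc2-/-, p53-/- background rescued with WT Tsc2. Compound exposure lasted 24 hrs. Inhibition was scored against rapamycin-treated control wells.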
# [4] = Cytometry Cell-Based qHTS for Inhibitors of the mTORC1 Signaling Pathway in MEF cells (AID 2668);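 note: Tsc2-/- p53-/- mouse embryonic fibroblasts stably re-expressing wild-type Tsc2; percent cells positive for phospho-rpS6 Ser235/236 relative to propidium iodide stain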
# Method in brief: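 WT MEFs (Tsc2-/-, p53-/- stably re-expressing WT Tsc2) in DMEM + 10% FBS received compounds 24 hrs after plating, for 24 hrs at 37 degree Celsius. Fixed cells stained with Alexa-488 anti-phospho-rpS6 Ser235/236 and propidium iodide; laser-scanning cytometry read-out.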
# [5] = molecular target: Ubiquitin carboxyl-terminal hydrolase 2 (Homo sapiens) (UniProt O75604); test: qHTS Validation Assay for Inhibitors of Ubiquitin-specific Protease USP2a Using CHOP2 as the Reporter (AID 463106)
# Method in brief: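 10nM USP2 core + cpd, 30min RT; add 25nM Ub-CHOP2/25nM substrate; 60min RT; FI 485/531nm. Buffer Tris pH 8.0, CaCl2, BME, CHAPS. Norm. to NEM = 100% inhibition; time-zero read flags fluorescent artifacts.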
# [6] = molecular target: DNA polymerase III PolC-type (Bacillus subtilis (strain 168)) (UniProt P13267); test: qHTS Validation Assay for the Inhibitors of DNA Replication in Gram-Positive Bacteria (AID 485295);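 note: PicoGreen fluorescence of double-stranded DNA made on primed circular M13 template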
# Method in brief: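 Reconstituted B. subtilis holoenzyme (Pol III, beta clamp, SSB, primase) was preincubated with compound at room temperature, then given single-stranded circular M13Gori plus dNTPs and NTPs. EDTA-containing PicoGreen stopped the reaction, and dsDNA product was read by fluorescence.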
# [7] = molecular target: Tumor susceptibility gene 101 protein (Homo sapiens) (UniProt Q99816); test: qHTS Validation Assay for Iinhibitors of HIV-1 Budding by Blocking the Interaction of PTAP/TSG101 (AID 485342; calls by dose curve)
# Tumor susceptibility gene 101 protein (Homo sapiens), sequence (Q99816 whole entry, looked up, the tested form may be a part): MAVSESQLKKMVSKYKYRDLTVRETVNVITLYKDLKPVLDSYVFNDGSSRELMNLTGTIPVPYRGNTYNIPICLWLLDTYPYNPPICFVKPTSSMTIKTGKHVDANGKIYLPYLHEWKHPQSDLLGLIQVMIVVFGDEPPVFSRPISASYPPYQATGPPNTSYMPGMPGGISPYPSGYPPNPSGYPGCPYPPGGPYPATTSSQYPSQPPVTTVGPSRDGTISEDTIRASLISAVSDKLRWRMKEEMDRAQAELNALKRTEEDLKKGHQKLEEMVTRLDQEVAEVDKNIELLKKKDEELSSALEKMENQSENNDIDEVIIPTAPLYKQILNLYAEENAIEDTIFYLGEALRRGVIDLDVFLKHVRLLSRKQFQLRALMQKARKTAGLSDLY
# Method in brief: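 Tsg101 binding domain (10 uM final) in pH 7.5 HEPES/NaCl/Tween 20/EDTA/TCEP buffer was mixed with pin-transferred compounds, then FITC-labeled PTAP peptide (50 nM final) was added; after 20 min at r.t., fluorescence polarization was read.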
# [8] = molecular target: Beta-2 adrenergic receptor (Homo sapiens) (UniProt P07550); test: qHTS validation assay of beta-arrestin-biased ligands of beta2-adrenergic receptor (AID 485366)
# Beta-2 adrenergic receptor (Homo sapiens), sequence (P07550 whole entry, looked up): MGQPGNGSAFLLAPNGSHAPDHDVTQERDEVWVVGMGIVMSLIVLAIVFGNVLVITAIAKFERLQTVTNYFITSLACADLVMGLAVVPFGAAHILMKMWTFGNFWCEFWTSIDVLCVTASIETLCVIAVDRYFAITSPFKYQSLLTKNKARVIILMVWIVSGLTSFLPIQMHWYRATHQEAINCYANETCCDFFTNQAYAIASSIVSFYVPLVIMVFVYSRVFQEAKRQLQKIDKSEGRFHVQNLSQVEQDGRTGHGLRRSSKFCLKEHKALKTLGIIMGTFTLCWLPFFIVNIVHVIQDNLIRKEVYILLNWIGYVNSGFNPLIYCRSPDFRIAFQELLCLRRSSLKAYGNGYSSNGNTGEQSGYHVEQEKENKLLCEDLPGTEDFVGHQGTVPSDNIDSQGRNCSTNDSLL
# Method in brief: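 Tango cells (recombinant beta2-AR with recombinant beta-arrestin; recruitment releases tTA driving luciferase) were treated with compounds titrated up to 46 microM for 18 hr at 37 degrees C. Luminescence gave %Activity, and concentration-response curves were curve-classified.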
# [9] = molecular target: Thioredoxin reductase 1, cytoplasmic (Rattus norvegicus) (UniProt O89049); test: qHTS Assay for Substrates of Mammalian Selenoprotein Thioredoxin Reductase 1 (TrxR1) (AID 488772);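 note: NADPH fluorescence in the first read after selenite addition and not the 8 min delta; a drop in NADPH fluorescence below the no-compound background marks a TrxR1 substrate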
# Thioredoxin reductase 1, cytoplasmic (Rattus norvegicus), sequence (O89049 whole entry, looked up): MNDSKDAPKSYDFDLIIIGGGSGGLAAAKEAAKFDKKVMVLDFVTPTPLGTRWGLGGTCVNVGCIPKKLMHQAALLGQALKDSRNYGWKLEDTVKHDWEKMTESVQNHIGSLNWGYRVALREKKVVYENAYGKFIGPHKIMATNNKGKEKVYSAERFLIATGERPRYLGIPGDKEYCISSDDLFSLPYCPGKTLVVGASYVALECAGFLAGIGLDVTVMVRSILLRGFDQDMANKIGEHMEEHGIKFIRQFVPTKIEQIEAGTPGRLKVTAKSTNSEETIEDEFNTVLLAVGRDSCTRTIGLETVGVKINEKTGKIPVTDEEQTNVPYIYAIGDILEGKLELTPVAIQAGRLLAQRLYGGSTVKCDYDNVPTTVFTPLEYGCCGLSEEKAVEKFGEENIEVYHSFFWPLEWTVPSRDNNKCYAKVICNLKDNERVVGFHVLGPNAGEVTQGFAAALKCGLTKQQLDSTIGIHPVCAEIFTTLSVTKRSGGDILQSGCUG
# Method in brief: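 Quantitative HTS in Tris-HCl buffer at pH 7.5 with EDTA and Tween-20, using rat TrxR1, 400 uM NADPH and 400 uM selenite (final). A fall in initial NADPH fluorescence relative to background marked substrate behaviour.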
# [10] = molecular target: Thioredoxin reductase 1, cytoplasmic (Rattus norvegicus) (UniProt O89049); test: qHTS Assay for Inhibitors of Mammalian Selenoprotein Thioredoxin Reductase 1 (TrxR1) (AID 488773); details: Potency: inhibition;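 note: drop in NADPH fluorescence over an 8 min run after selenite addition; nearly all actives have a fitted effect of over 40% in size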
# Method in brief: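 Steps: enzyme (90 nM) plus NADPH (400 uM final), 5 min at ~22 deg C; compound added, 15 min; selenite (400 uM final) added; fluorescence followed for 8 min. Concentration-response curves derived from the normalized delta values.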
# [11] = molecular target: M-phase phosphoprotein 8 (Homo sapiens) (UniProt Q99549); test: qHTS Validation Assay for Inhibitors for MPP8 Chromodomain Interactions with Methylated Histone Tails (AID 488949);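 note: AlphaScreen signal from MPP8 chromodomain bound to biotinylated H3K9me3 peptide; top concentration of the series differs between compounds; nearly all actives have a fitted effect of over 55% in size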
# M-phase phosphoprotein 8 (Homo sapiens), sequence (Q99549 whole entry, looked up): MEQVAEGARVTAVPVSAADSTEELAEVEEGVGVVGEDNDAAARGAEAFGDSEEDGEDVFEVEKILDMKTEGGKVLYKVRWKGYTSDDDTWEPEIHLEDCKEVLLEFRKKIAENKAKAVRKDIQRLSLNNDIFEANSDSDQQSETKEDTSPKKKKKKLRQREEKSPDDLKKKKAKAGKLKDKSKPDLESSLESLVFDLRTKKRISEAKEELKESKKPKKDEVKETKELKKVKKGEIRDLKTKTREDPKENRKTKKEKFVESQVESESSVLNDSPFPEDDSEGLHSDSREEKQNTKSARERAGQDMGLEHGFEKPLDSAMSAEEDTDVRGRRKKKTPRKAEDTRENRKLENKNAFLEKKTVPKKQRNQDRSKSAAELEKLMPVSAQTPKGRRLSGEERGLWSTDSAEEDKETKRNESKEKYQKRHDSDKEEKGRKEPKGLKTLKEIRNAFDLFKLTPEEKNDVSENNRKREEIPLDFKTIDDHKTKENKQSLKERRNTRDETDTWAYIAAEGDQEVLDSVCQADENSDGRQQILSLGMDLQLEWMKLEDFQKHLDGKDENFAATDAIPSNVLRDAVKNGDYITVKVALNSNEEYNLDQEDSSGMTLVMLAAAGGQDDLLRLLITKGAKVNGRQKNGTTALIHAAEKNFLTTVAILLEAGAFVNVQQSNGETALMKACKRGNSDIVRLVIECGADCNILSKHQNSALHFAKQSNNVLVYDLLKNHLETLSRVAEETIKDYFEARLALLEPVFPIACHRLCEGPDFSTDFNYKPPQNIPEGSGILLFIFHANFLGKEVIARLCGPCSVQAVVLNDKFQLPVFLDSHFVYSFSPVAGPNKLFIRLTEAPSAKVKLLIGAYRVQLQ
# Method in brief: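 MPP8 (50 nM) was preincubated with biotinylated H3(1-18)K9me3 peptide (50 nM) in PBS pH 7.4, 0.01% Tween-20 for 30 min at room temperature, then with compounds for 30 min; binding was detected by AlphaScreen.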
# [12] = molecular target: Chromobox protein homolog 1 (Homo sapiens) (UniProt P83916); test: qHTS Validation Assay for Inhibitors of HP1-beta Chromodomain Interactions with Methylated Histone Tails (AID 488953);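 note: loss of AlphaScreen luminescence from HP1-beta binding biotinylated H3K9me3 peptide; nearly all actives have a fitted effect of over 50% in size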
# Chromobox protein homolog 1 (Homo sapiens), sequence (P83916 whole entry, looked up): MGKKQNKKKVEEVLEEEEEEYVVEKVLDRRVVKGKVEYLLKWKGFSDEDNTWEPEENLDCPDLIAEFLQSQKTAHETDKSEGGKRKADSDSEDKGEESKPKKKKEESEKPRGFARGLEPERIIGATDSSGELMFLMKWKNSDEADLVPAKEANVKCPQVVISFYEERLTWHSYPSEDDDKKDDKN
# Method in brief: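 HP1-beta (50 nM) was preincubated 30 min at room temperature with biotinylated H3(1-18)K9me3 peptide (50 nM) in PBS pH 7.4, 0.01% Tween-20, then with compounds 30 min. AlphaScreen signal was read after streptavidin donor/nickel chelate acceptor beads (10 ug/mL final).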
# [13] = molecular target: D(1A) dopamine receptor (Homo sapiens) (UniProt P21728); test: HTS Assay for Allosteric Agonists of the Human D1 Dopamine Receptor: Primary Screen for Agonists (AID 488981)
# D(1A) dopamine receptor (Homo sapiens), sequence (P21728 whole entry, looked up): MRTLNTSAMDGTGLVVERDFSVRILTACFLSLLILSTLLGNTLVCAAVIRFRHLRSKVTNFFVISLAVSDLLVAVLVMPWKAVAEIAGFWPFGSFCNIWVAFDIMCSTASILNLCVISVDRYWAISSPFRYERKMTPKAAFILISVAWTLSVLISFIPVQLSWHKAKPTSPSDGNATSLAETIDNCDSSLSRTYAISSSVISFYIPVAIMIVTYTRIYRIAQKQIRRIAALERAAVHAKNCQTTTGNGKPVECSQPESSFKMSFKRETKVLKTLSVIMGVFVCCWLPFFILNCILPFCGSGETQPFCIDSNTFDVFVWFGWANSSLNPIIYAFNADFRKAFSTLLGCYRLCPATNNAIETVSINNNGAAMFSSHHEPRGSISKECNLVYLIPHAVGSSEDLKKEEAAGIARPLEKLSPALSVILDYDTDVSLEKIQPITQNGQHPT
# Method in brief: (§1)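 Calcium flux in an inducible, force-coupled HEK293 Trex D1 line (overnight at 30 C): agonist mode is the 180 s kinetic read after compound; potentiator mode is the following 180 s read after dopamine at EC20.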
# [14] = molecular target: D(1A) dopamine receptor (Homo sapiens) (UniProt P21728); test: HTS Assay for Allosteric Agonists of the Human D1 Dopamine Receptor: Primary Screen for Potentiators (AID 488982)
# Method in brief: as §1
# [15] = molecular target: D(1A) dopamine receptor (Homo sapiens) (UniProt P21728); test: HTS Assay for Allosteric Agonists of the Human D1 Dopamine Receptor: Primary Screen for Antagonists (AID 488983);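 note: calcium flux response to an EC80 dopamine challenge measured with no-wash dye; nearly all actives have a fitted effect of over 65% in size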
# Method in brief: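 Tetracycline-induced HEK293 T-REx cells expressing force-coupled D1 were plated overnight at 30 C, dye-loaded for calcium, and read kinetically. Compounds were pinned in, then an EC80 dopamine challenge followed after 180 s to reveal antagonism.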
# [16] = Validation screen for small molecules that induce genotoxicity in human embryonic kidney (HEK293T) cells expressing luciferase-tagged ELG1 (AID 493106)
# Method in brief: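 HEK293T cells expressing luciferase-tagged ELG1 were exposed to compound or DMSO vehicle for 16 hr at 37 °C, 5% CO2. Genotoxic stress raises ELG1 levels, so increased luciferase signal after ONE-Glo addition and 30 min at room temperature marks hits.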
# [17] = molecular target: ATPase family AAA domain-containing protein 5 (Homo sapiens) (UniProt Q96QE3); test: Validation screen for small molecules that inhibit ELG1-dependent DNA repair in human embryonic kidney (HEK293T) cells expressing luciferase-tagged ELG1 (AID 493107);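 note: cells co-treated with the DNA-damaging agent 5-fluorouridine alongside compound; inhibitors lower the ELG1-luciferase luminescence signal; nearly all actives have a fitted effect of over 70% in size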
# Method in brief: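 HEK293T cells expressing luciferase-tagged ELG1 were co-treated with 5-fluorouridine and compound or DMSO for 16 hr at 37 °C, 5% CO2. Luciferase activity was then read with ONE-Glo after 30 min at room temperature; suppressed signal indicates blocked ELG1 function.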
# [18] = Nrf2 qHTS screen for inhibitors: Validation (AID 493153; active = well fitted inhibition curve with a large enough effect in the main read-out, with a control signal flat, not every such curve was filed as active); details: viability change: measured here: cytotoxicity max response
# Method in brief: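 A549 cells carrying an ARE-driven firefly luciferase reporter, in 5% FBS OPTI-MEM, were treated with compounds in concentration-response for 18-24 h at 37°C. Viability was read by CellTiter-Fluor fluorescence, then Nrf2 activity by luciferase luminescence.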
# [19] = qHTS for Inhibitors of Cell Surface uPA Generation: Validation Assay (AID 493164);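 note: RAW 264.7 macrophage cells exposed to compound for 18 h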
# Method in brief: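 RAW 264.7, 4000 cells/well, o/n plating; cpd 7-pt 1:5 dilution 2.45 nM–38.3 uM final; 18 h, 37 C/5% CO2; ATP-Lite, 5 s luminescence exposure.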
# [20] = molecular target: Peptidyl-prolyl cis-trans isomerase NIMA-interacting 1 (Homo sapiens) (UniProt Q13526); test: qHTS Validation Assay to Find Inhibitors of Pin1 (AID 504536; active = well fitted inhibition curve with a large enough effect in the polarisation, with a control signal flat, not every such curve was filed as active; the % refers to the polarisation)
# Peptidyl-prolyl cis-trans isomerase NIMA-interacting 1 (Homo sapiens), sequence (Q13526 whole entry, looked up): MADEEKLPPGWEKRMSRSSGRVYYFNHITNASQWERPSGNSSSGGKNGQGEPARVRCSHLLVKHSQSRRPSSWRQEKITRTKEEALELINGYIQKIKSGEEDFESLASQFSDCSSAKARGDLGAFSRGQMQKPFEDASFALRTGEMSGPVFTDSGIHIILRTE
# Method in brief: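 Fluorescence polarization competition: compounds (titration) displace HiFluor-488-labeled Pin1-1b peptide from Pin1 (0.3 uM final) in pH 7.5 HEPES buffer with DTT, 10 min at room temperature; %Activity normalized to no-enzyme wells, curves fitted.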
# [21] = molecular target: Phosphoglycerate kinase, glycosomal (Trypanosoma brucei brucei) (UniProt P07378); test: qHTS Validation Assay to Find Inhibitors of Phosphoglycerate Kinase (AID 504547)
# Method in brief: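 Inhibition of the enzyme is judged by a Kinase-Glo Plus luminescent signal following a one-hour incubation at room temperature. Because 1,3-BPG is unstable, it is made in situ by GAPDH at 100nM final; no-PGK wells define the baseline.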
# [22] = molecular target: phosphoglycerate mutase (Leishmania major) (UniProt Q4Q090); test: qHTS Validation Assay to Find Inhibitors of Phosphoglycerate Mutase (AID 504548)
# Method in brief: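 Lm PGAM 1.25nM final; 100 mM TEA pH 7.6, 5 mM MgCl2, 0.01% Tween-20; 45 min RT; Kinase-GloPlus, 10 min; end-point luminescence. Enzyme-free wells as negative controls.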
# [23] = molecular target: Ubiquitin carboxyl-terminal hydrolase 1 (Homo sapiens) (UniProt O94782); test: Inhibitors of USP1/UAF1: Pilot qHTS (AID 504865);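 note: rhodamine fluorescence freed from ubiquitin-rhodamine substrate followed over time; top concentration of the series differs between compounds; nearly all actives have a fitted effect of over 35% in size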
# Ubiquitin carboxyl-terminal hydrolase 1 (Homo sapiens), sequence (O94782 whole entry, looked up): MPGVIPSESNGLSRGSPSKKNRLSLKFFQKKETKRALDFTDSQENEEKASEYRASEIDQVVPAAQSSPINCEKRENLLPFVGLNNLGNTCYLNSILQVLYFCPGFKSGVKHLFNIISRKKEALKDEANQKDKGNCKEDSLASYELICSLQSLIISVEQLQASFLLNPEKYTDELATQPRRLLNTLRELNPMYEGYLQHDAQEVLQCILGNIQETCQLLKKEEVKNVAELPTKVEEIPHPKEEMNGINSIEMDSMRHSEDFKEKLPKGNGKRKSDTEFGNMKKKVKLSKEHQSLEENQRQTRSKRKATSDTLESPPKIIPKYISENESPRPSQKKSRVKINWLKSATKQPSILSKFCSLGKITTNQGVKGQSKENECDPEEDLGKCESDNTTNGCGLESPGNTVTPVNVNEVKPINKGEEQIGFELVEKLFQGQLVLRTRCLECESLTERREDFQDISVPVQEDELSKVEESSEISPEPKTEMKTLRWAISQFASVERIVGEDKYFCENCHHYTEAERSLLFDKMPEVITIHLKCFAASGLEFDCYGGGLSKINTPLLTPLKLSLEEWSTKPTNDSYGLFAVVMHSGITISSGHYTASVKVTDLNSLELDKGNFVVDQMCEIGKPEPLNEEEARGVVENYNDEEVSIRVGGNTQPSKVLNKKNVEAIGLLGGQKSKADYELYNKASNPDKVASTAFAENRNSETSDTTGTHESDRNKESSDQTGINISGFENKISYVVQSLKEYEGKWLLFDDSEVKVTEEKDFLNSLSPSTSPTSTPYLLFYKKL
# Method in brief: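 USP1/UAF1 complex (1nM) preincubated with compound 15 min at room temperature, then Ub-Rho substrate (150nM final) added. Fluorescence read kinetically at 480/540 nm, 6 reads every 60 seconds. Buffer: 50mM HEPES pH 7.8, 0.5mM EDTA, 0.1 mg/ml BSA, 1mM TCEP, 0.01% Tween-20.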
# [24] = qHTS for Inhibitors of ATXN expression: Validation (AID 588378); note: nearly all actives have a fitted effect of over 75% in size
# Method in brief: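 Luminescence from an ATXN2-FFLuc reporter in HEK293 cells served as read-out after 24 h compound treatment at 37 degrees C; CellTiter-Fluor fluorescence was recorded first to assess viability.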
# [25] = molecular target: Glutaminase kidney isoform, mitochondrial (Homo sapiens) (UniProt O94925); test: qHTS for Inhibitors of Glutaminase (GLS): LOPAC Validation (AID 624146);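 note: glutamate product detected by oxidase and peroxidase coupled Amplex red fluorescence gain; nearly all actives have a fitted effect of over 60% in size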
# Glutaminase kidney isoform, mitochondrial (Homo sapiens), sequence (O94925 whole entry, looked up, canonical isoform): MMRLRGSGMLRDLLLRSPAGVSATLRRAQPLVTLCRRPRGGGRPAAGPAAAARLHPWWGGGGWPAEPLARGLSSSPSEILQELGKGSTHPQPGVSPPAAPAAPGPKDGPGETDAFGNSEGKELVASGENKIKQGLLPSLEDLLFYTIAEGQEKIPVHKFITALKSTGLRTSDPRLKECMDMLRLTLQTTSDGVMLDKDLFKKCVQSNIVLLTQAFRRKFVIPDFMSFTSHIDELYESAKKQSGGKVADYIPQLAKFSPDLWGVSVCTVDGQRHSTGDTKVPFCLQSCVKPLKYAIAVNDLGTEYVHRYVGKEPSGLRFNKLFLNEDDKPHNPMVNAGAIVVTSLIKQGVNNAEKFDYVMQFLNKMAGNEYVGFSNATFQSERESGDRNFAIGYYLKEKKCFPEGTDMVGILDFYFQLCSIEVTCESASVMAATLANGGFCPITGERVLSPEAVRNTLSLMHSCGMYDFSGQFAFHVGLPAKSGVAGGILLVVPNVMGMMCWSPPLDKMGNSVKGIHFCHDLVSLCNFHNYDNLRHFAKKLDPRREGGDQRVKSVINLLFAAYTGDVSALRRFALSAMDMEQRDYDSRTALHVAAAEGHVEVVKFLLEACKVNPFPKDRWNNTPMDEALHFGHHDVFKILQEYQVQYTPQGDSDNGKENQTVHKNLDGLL
# Method in brief: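 Human kidney-isoform GLS in 45 mM KH2PO4 pH 8.2, 0.02% Tween-20, with compound, started with 1mM L-Glutamine (added stock). Glutamate oxidase/HRP/Amplex red coupled fluorescence read at start and after 30 min at RT.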
# [26] = molecular target: Glucagon-like peptide 1 receptor (Homo sapiens) (UniProt P43220); test: qHTS of GLP-1 Receptor Agonists: LOPAC Validation (AID 624148);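 note: luminescence from a luciferase reporter switched on by cAMP; higher luminescence signal means agonism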
# Glucagon-like peptide 1 receptor (Homo sapiens), sequence (P43220 whole entry, looked up): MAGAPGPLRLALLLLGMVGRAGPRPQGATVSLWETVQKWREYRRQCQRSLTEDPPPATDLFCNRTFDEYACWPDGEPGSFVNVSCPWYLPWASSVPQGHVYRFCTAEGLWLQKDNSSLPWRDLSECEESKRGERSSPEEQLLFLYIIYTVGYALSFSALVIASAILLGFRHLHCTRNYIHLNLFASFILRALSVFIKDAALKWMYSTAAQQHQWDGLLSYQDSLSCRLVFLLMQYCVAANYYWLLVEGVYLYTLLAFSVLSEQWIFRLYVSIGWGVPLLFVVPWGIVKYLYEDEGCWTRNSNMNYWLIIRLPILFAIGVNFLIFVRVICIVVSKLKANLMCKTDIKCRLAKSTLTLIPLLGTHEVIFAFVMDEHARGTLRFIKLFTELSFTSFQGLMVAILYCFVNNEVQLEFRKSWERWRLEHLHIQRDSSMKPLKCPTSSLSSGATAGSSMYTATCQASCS
# Method in brief: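 Agonism scored as increased luciferase luminescence driven by cAMP in HEK293 clones carrying GLP-1R. Cells settled 12 hours, received compound for 4-6 hr at 37 deg C, 5% CO2, and were read after 12 min detection reagent at RT.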
# [27] = qHTS of Nrf2 Activators: LOPAC Validation (AID 624149)
# Method in brief: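 AREc32 cells carrying an ARE-driven firefly luciferase were grown overnight in OPTI-MEM with 5% FBS, then exposed to compounds for 24 hr at 37 deg C. Luciferase signal was read after 30 min with Steady-Glo at RT.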
compound,measurement,setting,value
CN1C2CCCC1CC(NC(=O)c1nn(C)c3ccccc13)C2 (stereo not drawn),outcome,[1],inactive
same,outcome,[2],inactive
same,Potency,[3],inactive
same,Potency,[4],inactive
same,Potency,[5],inactive
same,Potency,[6],inactive
same,outcome,[7],inactive
same,outcome,[8],inactive
same,outcome,[9],inactive
same,Potency,[10],inactive
same,Potency,[11],inactive
same,Potency,[12],inactive
same,outcome,[13],inactive
same,outcome,[14],inactive
same,outcome,[15],inactive
same,Potency,[16],inactive
same,Potency,[17],inactive
same,outcome,[18],inactive
same,viability change,[18],0.0672%
same,outcome,[19],inactive
same,Potency,[20],inactive
same,Potency,[21],inactive
same,outcome,[22],inactive
same,Potency,[23],inactive
same,Potency,[24],inactive
same,Potency,[25],inactive
same,outcome,[26],inactive
same,outcome,[27],inactive
